Data published in PubChem BioAssay (NCATS).
Records with an inconclusive call do not appear. The source made the active and inactive calls. The call rests on the fitted dose curve; in most records, active means well fitted cell-killing curve with a large enough effect; inconclusive means small, poorly fitted or top-dose-only effect, or effect the other way; inactive means flat fitted curve, though single readings scatter.

Legend:
Assay in all cases: Primary qHTS to identify gynecologic anti-cancer compounds using libraries of approved drugs and bioactive compounds (AID 1345084); further: nearly all actives have a fitted effect of over 55% in size
[1] = test system: Es-2; conditions: Gynecologic cancer cell panel viability, ATPlite luminescence, 48 h; series mostly up to 57.5 µM
Procedure, shortened: (§1)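 Cytotoxicity screen measuring ATP content by luciferase luminescence. Each compound is applied at five concentrations for 48 h at 37 C with 5% CO2.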

[2] = test system: HeLa; conditions: Gynecologic cancer cell panel viability, ATPlite luminescence, 48 h; series mostly up to 57.5 µM
Procedure, shortened: as §1

[3] = test system: Hek293T; conditions: Gynecologic cancer cell panel viability, ATPlite luminescence, 48 h, control line for the selectivity index; series mostly up to 57.5 µM
Procedure, shortened: as §1

[4] = test system: JEG-3; conditions: Gynecologic cancer cell panel viability, ATPlite luminescence, 48 h; series mostly up to 57.5 µM
Procedure, shortened: as §1

[5] = test system: OV90; conditions: Gynecologic cancer cell panel viability, ATPlite luminescence, 48 h; series mostly up to 57.5 µM
Procedure, shortened: as §1

[6] = test system: PA-1; conditions: Gynecologic cancer cell panel viability, ATPlite luminescence, 48 h; series mostly up to 57.5 µM
Procedure, shortened: as §1

[7] = test system: SKOV3; conditions: Gynecologic cancer cell panel viability, ATPlite luminescence, 48 h; series mostly up to 57.5 µM
Procedure, shortened: as §1

[8] = test system: Tov-21-G; conditions: Gynecologic cancer cell panel viability, ATPlite luminescence, 48 h; series mostly up to 57.5 µM
Procedure, shortened: as §1

[9] = test system: Tov112D; conditions: Gynecologic cancer cell panel viability, ATPlite luminescence, 48 h; series mostly up to 57.5 µM
Procedure, shortened: as §1
On the % scale 0 is the no-effect control and ±100 the full control effect.

C/C(=C\CO)CC/C=C(\C)C(=O)O[C@H]1[C@H](OC2OC=C(C(=O)O)C3CCC(C)(O)C23)O[C@H](CO)[C@@H](O)[C@@H]1O (stereo partly specified)
inactive: Potency [1] | Potency [2] | Potency [3] | Potency [4] | Potency [5] | Potency [6] | Potency [7] | Potency [8] | Potency [9]

C/C=C(/C)C(=O)O[C@H]1C=C(C)C[C@H](OC(=O)c2ccc(O)cc2)C2[C@](O)(C(C)C)CC[C@@]21C (stereo partly specified)
inactive: Potency [1] | Potency [2] | Potency [3] | Potency [4] | Potency [5] | Potency [6] | Potency [7] | Potency [8] | Potency [9]

COc1ccc(/C=C/C(=O)O[C@H]2[C@@H]3C=CO[C@@H](O[C@@H]4O[C@H](CO)[C@@H](O)[C@H](O)[C@H]4O)[C@@H]3[C@@]3(CO)O[C@@H]23)cc1O
inactive: Potency [1] | Potency [2] | Potency [3] | Potency [4] | Potency [5] | Potency [6] | Potency [7] | Potency [8] | Potency [9]

COc1cc(/C=C/C(=O)OC[C@H]2O[C@H](O[C@]3(CO)O[C@H](CO)[C@@H](O)[C@@H]3O)[C@H](O)[C@@H](O)[C@@H]2O)cc(OC)c1O
inactive: Potency [1] | Potency [2] | Potency [3] | Potency [4] | Potency [5] | Potency [6] | Potency [7] | Potency [8] | Potency [9]

C=C1[C@H]2[C@H](O[C@@H]3O[C@H](COC(=O)/C=C/c4cc(OC)c(O)c(OC)c4)[C@@H](O)[C@H](O)[C@H]3O)OC=C(C(=O)O)[C@H]2C[C@@H]1O
inactive: Potency [1] | Potency [2] | Potency [3] | Potency [4] | Potency [5] | Potency [6] | Potency [7] | Potency [8] | Potency [9]

CC(/C=C/C1(O)C(C)(C)CC(O)CC1(C)O)OC1OC(CO)C(O)C(O)C1O (stereo unspecified)
inactive: Potency [1] | Potency [2] | Potency [3] | Potency [4] | Potency [5] | Potency [6] | Potency [7] | Potency [8] | Potency [9]

COc1cc([C@H]2OC[C@]3(OC(C)=O)[C@@H](c4ccc(O[C@@H]5O[C@H](CO)[C@@H](O)[C@H](O)[C@H]5O)c(OC)c4)OC[C@H]23)ccc1O
inactive: Potency [1] | Potency [2] | Potency [3] | Potency [4] | Potency [5] | Potency [6] | Potency [7] | Potency [8] | Potency [9]

c1ccc(C(OC2CCN(CCCc3nn[nH]n3)CC2)c2ccccc2)cc1
inactive: Potency [1] | Potency [2] | Potency [3] | Potency [4] | Potency [5] | Potency [6] | Potency [7] | Potency [8] | Potency [9]

O=C(/C=C/c1ccccc1)OCC1=CC[C@@H]2C(C(=O)O)=CO[C@@H](O[C@@H]3O[C@H](CO)[C@@H](O)[C@H](O)[C@H]3O)[C@H]12
inactive: Potency [1] | Potency [2] | Potency [3] | Potency [4] | Potency [5] | Potency [6] | Potency [7] | Potency [8] | Potency [9]

O=C1NC(Cc2ccc(O)cc2)C(=O)N2CCCC12 (stereo unspecified)
inactive: Potency [1] | Potency [2] | Potency [3] | Potency [4] | Potency [5] | Potency [6] | Potency [7] | Potency [8] | Potency [9]

C=C1CCC[C@]2(C)C[C@]3(O)OC(=O)C(C)=C3C[C@@H]12
inactive: Potency [1] | Potency [2] | Potency [3] | Potency [4] | Potency [5] | Potency [6] | Potency [7] | Potency [8] | Potency [9]

CC1CC(O)C2(C)C(C(=O)O)=CCCC2C1(C)CCc1ccoc1 (stereo unspecified)
inactive: Potency [1] | Potency [2] | Potency [3] | Potency [4] | Potency [5] | Potency [6] | Potency [7] | Potency [8] | Potency [9]

C=C(C)[C@@H](C)[C@H]1O[C@]23C[C@]4(CO2)C(CCC2[C@@]5(C)CC[C@H](O[C@@H]6OC[C@H](O)[C@H](O[C@@H]7O[C@H](CO)[C@@H](O)[C@H](O)[C@H]7O)[C@H]6O[C@@H]6O[C@@H](CO)[C@H](O)[C@H]6O)C(C)(C)C5CC[C@]24C)C3[C@@](C)(O)[C@@H]1OC(C)=O (stereo partly specified)
inactive: activity change, negative = cytotoxicity [1] 4.13% [at 11.6 µM] | activity change, negative = cytotoxicity [2] -18.1% [at 11.6 µM] | activity change, negative = cytotoxicity [3] -2.35% [at 11.6 µM] | activity change, negative = cytotoxicity [4] 10.2% [at 11.6 µM] | activity change, negative = cytotoxicity [5] 2.63% [at 11.6 µM] | activity change, negative = cytotoxicity [6] 20.8% [at 11.6 µM] | activity change, negative = cytotoxicity [7] 6.78% [at 11.6 µM] | activity change, negative = cytotoxicity [8] 0.172% [at 11.6 µM] | activity change, negative = cytotoxicity [9] 3.31% [at 11.6 µM]

C[C@@H]1C(=O)O[C@H]2CC34[C@H]5C[C@@H](C(C)(C)C)C36[C@@H](OC(=O)[C@@H]6O)OC4(C(=O)O5)[C@]21O (stereo partly specified)
inactive: Potency [1] | Potency [2] | Potency [3] | Potency [4] | Potency [5] | Potency [6] | Potency [7] | Potency [8] | Potency [9]
